# Test results as given in PubChem BioAssay (EPA / NIEHS).
# Several values for one entry are separate records, joined by “and”; a condition that tells them apart may be missing. Equal values may be shown once. Results filed as inconclusive are left out. Where a structure was tested more than once in an assay, its records may differ in their call. Activity calls are given as the source filed them. The calls were made as follows: active = hit-call score of the fitted dose curve at least 0.9, where 1 is the maximum; inconclusive = response in the unintended direction; inactive = score below 0.9.
# Biological target: Estrogen receptor (Homo sapiens) (UniProt P03372)
# Sequence (P03372 whole entry, looked up): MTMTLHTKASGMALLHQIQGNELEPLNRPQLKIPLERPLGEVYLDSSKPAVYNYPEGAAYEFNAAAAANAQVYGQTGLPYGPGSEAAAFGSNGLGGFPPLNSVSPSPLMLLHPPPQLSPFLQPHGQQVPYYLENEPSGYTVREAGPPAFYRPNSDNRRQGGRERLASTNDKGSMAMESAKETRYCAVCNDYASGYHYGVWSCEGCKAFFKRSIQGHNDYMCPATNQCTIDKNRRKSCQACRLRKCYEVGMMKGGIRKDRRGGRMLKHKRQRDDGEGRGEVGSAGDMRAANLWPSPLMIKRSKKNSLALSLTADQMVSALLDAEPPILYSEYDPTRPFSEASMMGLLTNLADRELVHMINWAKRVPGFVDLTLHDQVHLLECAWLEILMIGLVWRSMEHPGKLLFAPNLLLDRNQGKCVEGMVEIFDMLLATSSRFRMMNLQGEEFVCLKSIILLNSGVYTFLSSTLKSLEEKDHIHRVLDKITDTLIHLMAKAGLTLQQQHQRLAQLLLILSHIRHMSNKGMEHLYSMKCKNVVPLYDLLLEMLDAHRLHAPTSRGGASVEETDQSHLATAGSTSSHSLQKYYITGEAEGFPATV
# Test: ATG_ERa_TRANS: Attagene TRANS-FACTORIAL HepG2 Assay for human Estrogen Receptor alpha (ERa) (AID 2282970)
# Conditions: HepG2 Attagene TRANS ERa GAL4 reporter, mRNA
# Description: ATG_TRANS is a cell-based, multiplexed-readout assay that uses HepG2, a human liver cell line, with measurements taken at 24 hours after chemical dosing in a 24-well plate.ATG_ERa_TRANS is one of 30 assay component(s) measured or calculated from the ATG_TRANS assay. It is designed to make measurements of mRNA induction, a form of inducible reporter, as detected with fluorescence intensity signals by Reverse transcription polymerase chain reaction (RT-PCR) and Capillary electrophoresis technology.Data from the assay component ATG_ERa_TRANS was analyzed into 1 assay endpoint. This assay endpoint, ATG_ERa_TRANS, was analyzed in the positive analysis fitting direction relative to DMSO as the negative control and baseline of activity. Using a type of inducible reporter, measures of mRNA for gain-of-signal activity can be used to understand the reporter gene at the transcription factor-level as they relate to the gene ESR1. Furthermore, this assay endpoint can be referred to as a primary readout, because this assay has produced multiple assay endpoints where this one serves a reporter gene function. To generalize the intended target to other relatable targets, this assay endpoint is annotated to the nuclear receptor intended target family, where the subfamily is steroidal.
# Human liver HepG2 cells are transiently transfected with multiple reporter transcription units (MRTUs) in 6-well plates using FuGene 6 reagent (Roche; 3 ml FuGene/1 mg DNA). The MRTU constructs are regulated by a cis-regulating element (promoter). […] A major difference between the CIS and TRANS system is that in CIS activities of endogenous TFs are measured, whereas the TRANS assay evaluates changes in activities of exogenous, chimeric NR-Gal4 proteins. […] At the end of 24 hour incubation, total RNA was isolated using TriZol reagent (Invitrogen). The isolated RNA is then reverse-transcribed using oligo(dT) primer and Mo-MLV reverse transcriptase (Invitrogen) with DNAse I (Ambion) treatment for 30 min. The one-tenth of the produced cDNA was amplified by PCR using Taq DNA polymerase (Invitrogen) and two reporter sequence-specific primers. The PCR products were fluorescently labeled by primer extension with 6-arboxyfluorescein (6-FAM) 5'-labeled reporter sequence-specific primer (2 min at 95 C, 20 s at 68 C and 10 min at 72 C) and these products were digested with 5U of HpaI (New England Biolabs) for 2h at 37 C. […] The raw capillary electrophoresis data was processed using Attagraph software (Attagene).
SMILES,outcome,AC50
CCc1nn(C)c(C(=O)NCc2ccc(C(C)(C)C)cc2)c1Cl,inactive,–
CCOC(=O)CC(SP(=S)(OC)OC)C(=O)OCC (stereo not given),–,68 µM (active) and 32.4 µM (active)
CS/C(C)=N/OC(=O)N(C)SN(C)C(=O)O/N=C(\C)SC,inactive,–
COc1cnc(OC)n2nc(NS(=O)(=O)c3c(OCC(F)F)cccc3C(F)(F)F)nc12,inactive,–
COC(=O)N(OC)c1ccccc1COc1ccn(-c2ccc(Cl)cc2)n1,inactive,–
CCCCNC(=O)OCC#CI,inactive,25.4 µM (active)
N#Cc1cc(Br)c(O)c(Br)c1,inactive,–
Cc1ccc(-c2c(Cl)nc(C#N)n2S(=O)(=O)N(C)C)cc1,inactive,–
CO/C=C(/C(=O)OC)c1ccccc1Oc1cc(Oc2ccccc2C#N)ncn1,inactive,–
CNC(=O)ON=CC(C)(C)SC,inactive,–
CCON=C(CC)C1=C(O)CC(c2c(C)cc(C)cc2C)CC1=O (stereo not given),inactive,–
O=C(O)c1nc(Cl)ccc1Cl,inactive,–
C=CCC1=C(C)[C@@H](OC(=O)[C@@H]2[C@@H](C=C(C)C)C2(C)C)CC1=O,inactive,–
OC(c1ccc(Cl)cc1)(c1cncnc1)c1ccccc1Cl (stereo not given),inactive,3.2 µM (active)
O=C(O)COc1nc(Cl)c(Cl)cc1Cl,inactive,–
CCCN(CCC)c1c([N+](=O)[O-])cc(S(N)(=O)=O)cc1[N+](=O)[O-],inactive,–
COP(N)(=O)SC (stereo not given),inactive,–
CN(C)C(=S)SSC(=S)N(C)C,inactive,–

SMILES,outcome,AC50
N#CC(CCc1ccc(Cl)cc1)(Cn1cncn1)c1ccccc1 (stereo not given),inactive,–
COc1ccc(C(c2ccc(OC)cc2)C(Cl)(Cl)Cl)cc1,inactive,1.53 µM (active) [middle of 4 runs]
CCNc1nc(Cl)nc(NC(C)C)n1,inactive,–
COc1nc(C)nc(NC(=O)NS(=O)(=O)c2ccccc2CCC(F)(F)F)n1,inactive,–
O=C(Nc1ccccc1)Nc1ccnc(Cl)c1,inactive,–
CON(C)C(=O)Nc1ccc(Cl)c(Cl)c1,inactive,–
N#Cc1nn(-c2c(Cl)cc(C(F)(F)F)cc2Cl)c(N)c1S(=O)C(F)(F)F (stereo not given),inactive,11.8 µM (active)
C#CCOS(=O)OC1CCCCC1Oc1ccc(C(C)(C)C)cc1 (stereo not given),inactive,–
C=CC1(C)OC(=O)N(c2cc(Cl)cc(Cl)c2)C1=O (stereo not given),inactive,–
COC(=O)C=C(C)OP(=O)(OC)OC,inactive,–
CC(C)C1(C)N=C(c2nc3ccccc3cc2C(=O)O)NC1=O (stereo not given),inactive,–
C=CCC1=C(C)C(OC(=O)C2C(C=C(C)C)C2(C)C)CC1=O (stereo not given),inactive,26.8 µM (active)
CC1COC(Cn2cncn2)(c2ccc(Oc3ccc(Cl)cc3)cc2Cl)O1 (stereo not given),inactive,–
COC(=O)c1ccccc1C(=O)OC,inactive,–
CCCCOC(=O)c1ccccc1C(=O)OCCCC,inactive,–
CCOc1cc(Oc2ccc(C(F)(F)F)cc2Cl)ccc1[N+](=O)[O-],inactive,–
COc1nc(C)nc(NC(=O)NS(=O)(=O)c2ccccc2Cl)n1,inactive,–
